Test results: PubChem BioAssay AID817 (Emory University Molecular Libraries Screening Center, 2007)
The campaign covered roughly 140,000 compounds. About 300 (0.21%) were called active.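 Rule for the calls: active = z-score above 3 at both the 24 hr and the 30 hr optical density reads; inactive = the rest, inconclusive results apart.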 What follows is part of a selection rich in actives, with near analogues and random picks from the rest.

Experiment: growth rescue of sdo1-depleted yeast, primary screen, S. cerevisiae, bone marrow failure model (AID 817);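 note: z-score against mean and SD of all compound wells on the same plate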
Conditions: S. cerevisiae sdo1-depleted JHY4D growth rescue, at 10 µM, stronger effect = higher value, pdr5 snq2 efflux-pump mutant strain
[1] = OD600, measured here: growth rescue at 24 h

Cc1cc(-c2csc(N)n2)c(C)n1-c1ccccc1
z-score (OD600 30 h): 0.37 (inactive)
z-score [1]: 0.28

FC(F)(F)c1cccc(N/N=C/c2ccccc2)c1
z-score (OD600 30 h): -1.78 (inactive)
z-score [1]: -1.53

CCOC(=O)N1CCN(CC(=O)c2c(C)[nH]c3ccccc23)CC1
z-score (OD600 30 h): -0.21 (inactive)
z-score [1]: -1.53

CCOc1ccc(C(=O)NC(=S)Nc2ccc(NC(=O)C(C)C)cc2)cc1[N+](=O)[O-]
z-score (OD600 30 h): -0.64 (inactive)
z-score [1]: 0.38

Cc1nc(CC(=O)NNS(=O)(=O)c2ccc(F)c(Cl)c2)cs1
z-score (OD600 30 h): -0.8 (inactive)
z-score [1]: -1.4

COc1ccc(C2=NN(C(=O)c3cccnc3)C(c3ccccc3)C2)cc1 (stereo not drawn)
z-score (OD600 30 h): -0.64 (inactive)
z-score [1]: -0.53

O=C(Cc1ccc(-c2ccccc2)cc1)NC(c1ccccc1)c1ccccc1
z-score (OD600 30 h): -0.71 (inactive)
z-score [1]: -0.45

COc1ccc(NC(=S)NC2CCS(=O)(=O)C2)cc1 (stereo not drawn)
z-score (OD600 30 h): -0.13 (inactive)
z-score [1]: -0.11

CCOC(=O)CNC(=O)/C=C/c1c(Cl)cccc1Cl
z-score (OD600 30 h): -0.54 (inactive)
z-score [1]: -0.72

CN(C)C(=O)c1ccc2c(c1)C1C3CCC(C3)C1C(c1ccccc1)N2 (stereo not drawn)
z-score (OD600 30 h): -0.71 (inactive)
z-score [1]: -0.66

COCCCNC(=O)CNC(=S)N(Cc1cc(OC)c(OC)c(OC)c1)C1CCCC1
z-score (OD600 30 h): 1.27 (inactive)
z-score [1]: 0.62

O=C(CN1CCN(S(=O)(=O)c2ccc(Br)cc2)CC1)Nc1ccccc1C(=O)c1ccccc1
z-score (OD600 30 h): -0.96 (inactive)
z-score [1]: -0.1

CC(C)(C)CC(C)(C)NCC(O)COCCOc1ccc(Br)cc1 (stereo not drawn)
z-score (OD600 30 h): -1.47 (inactive)
z-score [1]: -1.24

O=C(/C=C/c1cccc([N+](=O)[O-])c1)NCCSCc1ccco1
z-score (OD600 30 h): -0.03 (inactive)
z-score [1]: -0.07

Cc1cc(Cl)ccc1OCCCC(=O)NCc1ccncc1
z-score (OD600 30 h): -0.45 (inactive)
z-score [1]: -0.98

C=CCOc1c(Br)cc(/C=N\n2nnnc2N)cc1OC
z-score (OD600 30 h): 0.16 (inactive)
z-score [1]: 0.27

O=C(CSc1ccc(C(F)(F)F)cc1[N+](=O)[O-])NCCOc1ccccc1
z-score (OD600 30 h): -0.75 (inactive)
z-score [1]: -0.39

COc1cccc(NC(=O)CN(C)S(=O)(=O)c2ccc(C)cc2)c1
z-score (OD600 30 h): -1.24 (inactive)
z-score [1]: -0.78

O=C(NC(=S)N1CCN(Cc2ccccc2)CC1)c1ccccc1
z-score (OD600 30 h): 0.36 (inactive)
z-score [1]: 0.18

COCCn1c(=O)[nH]c(=O)c2cc(C(=O)c3cc(OC)ccc3O)cnc21
z-score (OD600 30 h): 0.16 (inactive)
z-score [1]: 0.23

CCc1ccc(C2N3CC4([N+](=O)[O-])CN2CC([N+](=O)[O-])(C3)C4(C)C)cc1 (stereo not drawn)
z-score (OD600 30 h): 1.48 (inactive)
z-score [1]: 1.35

CCOc1ccc(S(=O)(=O)N/N=C(\C)c2ccc(Cl)c(Cl)c2Cl)cc1
z-score (OD600 30 h): 1.17 (inactive)
z-score [1]: 1.85

CC(Oc1ccccc1F)C(=O)NN (stereo not drawn)
z-score (OD600 30 h): -0.12 (inactive)
z-score [1]: -0.98

Cc1ccc(S(=O)(=O)N2CCC(C(=O)N[C@@H](C)C(=O)NCc3ccco3)CC2)cc1
z-score (OD600 30 h): 1.22 (inactive)
z-score [1]: 0.16

COc1ccc(/C(C)=N/Nc2cc(C(F)(F)F)ccc2Cl)c(OC)c1
z-score (OD600 30 h): -0.18 (inactive)
z-score [1]: -0.33

Fc1ccccc1CNC(=S)Nc1ccc(Cl)cc1
z-score (OD600 30 h): -1.01 (inactive)
z-score [1]: -0.89

Cc1c(C(=O)NCCCc2ccccc2)cccc1[N+](=O)[O-]
z-score (OD600 30 h): -0.72 (inactive)
z-score [1]: -1.83

C/C(=N\NC(=O)c1ccc(NS(=O)(=O)c2cccs2)cc1)c1ccc2ccccc2c1
z-score (OD600 30 h): 0.3 (inactive)
z-score [1]: 0.75

COc1ccc(/C(C)=N/NC(=O)CCC(=O)Nc2ccc(Cl)cc2Cl)c(OC)c1
z-score (OD600 30 h): 5.63 (active)
z-score [1]: 5.64

CCCC1OC23CCCCC2C(C#N)(C#N)C1(C#N)C(=N)O3 (stereo not drawn)
z-score (OD600 30 h): 0.28 (inactive)
z-score [1]: 0.9

O=C(COC(=O)c1ccc(Oc2ccccc2)cc1)Nc1nnc(-c2ccccc2)o1
z-score (OD600 30 h): 0.36 (inactive)
z-score [1]: -0.67

Cc1ccc(C(=O)c2ccc(N3CCN(C)CC3)c([N+](=O)[O-])c2)cc1
z-score (OD600 30 h): 1.82 (inactive)
z-score [1]: 1.21

COC(=O)c1c(NC(=O)CN2C(=O)NC(CCc3ccccc3)C2=O)sc2c1CCCCC2 (stereo not drawn)
z-score (OD600 30 h): 0.43 (inactive)
z-score [1]: 0.79

COC(=O)c1ccc(NC(=O)CSc2nncc3ccc(OC)c(OC)c23)cc1
z-score (OD600 30 h): -1.41 (inactive)
z-score [1]: -0.89

Cc1[nH]c2ccccc2c1C(=O)CSCC(=O)O
z-score (OD600 30 h): 10.5 (active)
z-score [1]: 8.73

Cc1ccc(C(=O)CNc2ccc(F)cc2)cc1
z-score (OD600 30 h): 0.78 (inactive)
z-score [1]: -0.09

O=C(NC(=O)N1CCOCC1)c1ccccc1
z-score (OD600 30 h): 0.99 (inactive)
z-score [1]: 0.24

CS(=O)(=O)Nc1ccc(C(=O)N2CCCC2)cc1
z-score (OD600 30 h): 8.85 (active)
z-score [1]: 8.64

CCCNC(=O)NC(=O)COC(=O)CC(NC(N)=O)c1ccc(Cl)cc1 (stereo not drawn)
z-score (OD600 30 h): 1.01 (inactive)
z-score [1]: 0.32
